Potency and max response data for eleven molecules are collected here from PubChem BioAssay (Tox21).

A number with no mark means an inactive call. Results filed as inconclusive are left out. Active and inactive are the calls of the source. Calls follow the shape of the dose curve; as a rule, active = well fitted curve in the direction sought with a large enough effect in the repeat runs; inconclusive = weak or mixed curves; inactive = no such curve, though single readings can be large; an effect the other way counts as inactive or inconclusive.

The nature of assay [1]: qHTS RealTime-Glo MT Cell Viability Assay in HEK293 cells - 16 hour (AID 1224872). Also: nearly all actives have a fitted effect of over 50% in size. Also: potency is read from the fitted curve at half-maximal effect. Summed up: (§1)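 Nonlytic real-time viability readout: viable cells convert prosubstrate to NanoLuc substrate, giving luminescence proportional to live cell number. HEK293, 600 cells/well, compound added after 5 h, continuous culture at 37 C.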
Assay [2] is described as follows: qHTS RealTime-Glo MT Cell Viability Assay in HepG2 cells - 8 hour (AID 1224873). Also: nearly all actives have a fitted effect of over 55% in size. Also: potency is read from the fitted curve at half-maximal effect. Summed up: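 HepG2 cells (600/well) mixed with RealTime-Glo MT reagent, settled 5 h at 37 C/5% CO2 before compound addition. Nonlytic NanoLuc luminescence from viable-cell prosubstrate reduction read repeatedly during 40 h treatment at 37 C.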
A short description of assay [3]: qHTS RealTime-Glo MT Cell Viability Assay in HEK293 cells - 40 hour (AID 1224874). Also: nearly all actives have a fitted effect of over 50% in size. Also: potency is read from the fitted curve at half-maximal effect. Particulars: RealTime-Glo luminescence; max response: stronger effect = lower value. Summed up:
(§2)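 Measured as luminescence from the same continuously cultured HEK293 wells at successive time points (0, 8, 16, 24, 32, 40 h) after compound addition. Reagent present from seeding; dosing at 5 h; incubation 37 C.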
For orientation: Quantitative high-throughput screening tests each substance at several concentrations.

Assay [4] can be described thus: A CellTox Green Cytotoxicity Assay to monitor cytotoxicity in HEK293 cells - 24 hour (AID 1224875). Also: nearly all actives have a fitted effect of over 45% in size. Also: potency is read from the fitted curve at half-maximal effect. Summed up: (§3)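 Homogeneous no-lysis format: HEK293 cell suspension mixed with CellTox Green reagent, seeded, incubated 5 h at 37 C/5% CO2, then dosed by pintool with compound in DMSO.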
Assay [5] in a line: A CellTox Green Cytotoxicity Assay to monitor cytotoxicity in HepG2 cells - 16 hour (AID 1224876). Also: nearly all actives have a fitted effect of over 45% in size. Also: potency is read from the fitted curve at half-maximal effect. The gist of the method:
(§4)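 Fluorescent DNA-binding dye, 600 HepG2 cells/well, 5 h preincubation then compound in DMSO; same plates read at 0–40 h, 37 C.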

A short description of assay [6]: qHTS RealTime-Glo MT Cell Viability Assay in HepG2 cells - 32 hour (AID 1224877). Also: nearly all actives have a fitted effect of over 55% in size. Also: potency is read from the fitted curve at half-maximal effect. The gist of the method: (§5)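 Luminescence read-out: viable HepG2 cells reduce a prosubstrate to a NanoLuc substrate, giving a signal proportional to live cell number. Reads taken at 0, 8, 16, 24, 32 and 40 h of compound exposure at 37 C.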
The nature of assay [7]: A CellTox Green Cytotoxicity Assay to monitor cytotoxicity in HepG2 cells - 24 hour (AID 1224878). Also: nearly all actives have a fitted effect of over 45% in size. Also: potency is read from the fitted curve at half-maximal effect. Summed up:
as §4

Assay [8] in a line: A CellTox Green Cytotoxicity Assay to monitor cytotoxicity in HepG2 cells - 40 hour (AID 1224879). Also: nearly all actives have a fitted effect of over 40% in size. Also: potency is read from the fitted curve at half-maximal effect. Summed up: as §4
Assay [9] is described as follows: qHTS RealTime-Glo MT Cell Viability Assay in HEK293 cells - 0 hour (AID 1224880). Also: top concentration of the series differs between compounds; nearly all actives have a fitted effect of over 45% in size. Summed up:
as §2

Assay [10] is described as follows: A CellTox Green Cytotoxicity Assay to monitor cytotoxicity in HEK293 cells - 32 hour (AID 1224881). Also: nearly all actives have a fitted effect of over 40% in size. Also: potency is read from the fitted curve at half-maximal effect. The gist of the method: as §3
Assay [11] in a line: A CellTox Green Cytotoxicity Assay to monitor cytotoxicity in HepG2 cells - 0 hour (AID 1224882). Also: nearly all actives have a fitted effect of over 35% in size. Summed up: as §4
Assay [12] is described as follows: A CellTox Green Cytotoxicity Assay to monitor cytotoxicity in HEK293 cells - 8 hour (AID 1224884). Also: nearly all actives have a fitted effect of over 35% in size. Also: potency is read from the fitted curve at half-maximal effect. Summed up: as §3
Assay [13] is described as follows: qHTS RealTime-Glo MT Cell Viability Assay in HepG2 cells - 16 hour (AID 1224885). Also: nearly all actives have a fitted effect of over 50% in size. Also: potency is read from the fitted curve at half-maximal effect. The gist of the method:
as §5

Assay [14] is described as follows: qHTS RealTime-Glo MT Cell Viability Assay in HEK293 cells - 24 hour (AID 1224886). Also: nearly all actives have a fitted effect of over 50% in size. Also: potency is read from the fitted curve at half-maximal effect. The gist of the method: as §1
The nature of assay [15]: A CellTox Green Cytotoxicity Assay to monitor cytotoxicity in HEK293 cells - 16 hour (AID 1224888). Also: nearly all actives have a fitted effect of over 35% in size. Also: potency is read from the fitted curve at half-maximal effect. The gist of the method:
as §3

Assay [16] in a line: qHTS RealTime-Glo MT Cell Viability Assay in HepG2 cells - 0 hour (AID 1224889). Also: nearly all actives have a fitted effect of over 50% in size. Summed up:
as §5

A short description of assay [17]: A CellTox Green Cytotoxicity Assay to monitor cytotoxicity in HepG2 cells - 8 hour (AID 1224890). Also: nearly all actives have a fitted effect of over 45% in size. Also: potency is read from the fitted curve at half-maximal effect. The gist of the method: as §4
Assay [18] in a line: qHTS assay to identify small molecule antagonists of the estrogen receptor alpha (ER-alpha) signaling pathway using the BG1 cell line in the presence of 0.1 nM 17-beta-estradiol - cell viability counter screen (AID 1259241). Also: nearly all actives have a fitted effect of over 40% in size. Also: potency is read from the fitted curve at half-maximal effect. The gist of the method: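 Cells were plated and left 24 hr, compounds in DMSO were pinned in, 17beta-estradiol was added to 0.1 nM final, and after 22 hr CellTiter-Fluor reagent was added for 30 min before fluorescence was read.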

Assay [19] in a line: A CellTox Green Cytotoxicity Assay to monitor cytotoxicity in HepG2 cells - 32 hour (AID 1224883). Also: nearly all actives have a fitted effect of over 50% in size. Also: potency is read from the fitted curve at half-maximal effect. The gist of the method:
as §4

The nature of assay [20]: qHTS RealTime-Glo MT Cell Viability Assay in HEK293 cells - 8 hour (AID 1224887). Also: nearly all actives have a fitted effect of over 50% in size. Also: potency is read from the fitted curve at half-maximal effect. The gist of the method:
as §2
% is scaled to controls: 0 for no effect and ±100 for the full control effect.

As for `CC(C)=CCOc1ccc(/C=C/C(=O)c2ccc(OCC=C(C)C)cc2OCC(=O)O)cc1`, the Potency entry in [1], in assay [2], in assay [4], in [5], in [6] and in assay [7] was “inactive” in each case. Also, the Potency entry in assay [8], in assay [9], in assay [10], in assay [11], in assay [12] and in assay [13] was “inactive” throughout. Also, the Potency entry in assay [14], in [15], in [16], in [17] and in [18] was “inactive” each time. Moreover, the max response in [3] is 1.22%.

On to `CN(C)[C@@H]1C(=O)C(C(N)=O)=C(O)[C@@]2(O)C(=O)C3=C(O)c4c(O)ccc(Cl)c4[C@@H](O)[C@H]3C[C@@H]12`, for which the Potency result in assay [1], in [2], in assay [4], in assay [5], in [6] and in [7] was “inactive” throughout. Further, the Potency entry in assay [8], in assay [9], in assay [11], in assay [19], in assay [12] and in assay [13] was “inactive” throughout. Also, the Potency entry in assay [14], in assay [20], in [15], in [17] and in assay [18] was “inactive” in each case. Moreover, in [3], the max response is -2.42%.

In the case of `CC(C)c1ccc2c(c1)CC[C@H]1[C@](C)(CN)CCC[C@]21C`, the Potency was 13.8 µM (active) in assay [1]; 34.7 µM (active) in assay [2]; 11 µM (active) in assay [3]; 19.5 µM (active) in [4]; 19.5 µM (active) in assay [5]; 11 µM (active) in [6]. Further, the Potency is 13.8 µM (active) in assay [7]; 11 µM (active) in assay [8]; 19.5 µM (active) in assay [10]; 12.3 µM (active) in assay [19]; 38.9 µM (active) in [12]; 17.4 µM (active) in assay [13]. Further, the Potency in assay [14] is 12.3 µM (active); in [20] it was 21.9 µM (active); in assay [15], 24.5 µM (active); in assay [17], 43.6 µM (active). Also, the Potency entry in assay [11] and in assay [18] was “inactive” in each case.

Take `Oc1c(Cl)cc(Cl)c2cccnc12`: the Potency entry in [1], in assay [2], in assay [4], in assay [5], in [6] and in [9] was “inactive” in each case. The Potency result in assay [11], in [13], in assay [20], in [15], in assay [17] and in [18] was “inactive” each time. In addition, the results for the Potency in assay [3], in [8] and in assay [10] were 8.49 µM (active), 8.49 µM (active) and 5.35 µM (active), respectively.

On to `O=C1C=CC(=O)N1c1ccc(Cc2ccc(N3C(=O)C=CC3=O)cc2)cc1`, for which the Potency in assay [1] is 17.4 µM (active); in [2], 12.3 µM (active); in assay [3], 12.3 µM (active); in [4] it was 38.9 µM (active); in assay [5] it was 13.8 µM (active); in [6], 12.3 µM (active). The Potency was 11 µM (active) in [7]; 7.76 µM (active) in assay [8]; 9.77 µM (active) in assay [19]; 54.9 µM (active) in assay [12]; 12.3 µM (active) in [13]; 13.8 µM (active) in assay [14]. Further, the Potency in assay [20] was 21.9 µM (active); in [15], 49 µM (active); in assay [17] it was 17.4 µM (active). Further, the Potency result in assay [11], in assay [16] and in assay [18] was “inactive” throughout.

Consider `O=C(Nc1cccc(Cl)c1)OCC#CCCl`, for which the Potency in assay [1] is 54.9 µM (active); in assay [2], 43.6 µM (active); in assay [3], 49 µM (active); in assay [6], 43.6 µM (active); in assay [13] it was 43.6 µM (active); in assay [14] it was 49 µM (active). The Potency was 43.6 µM (active) in assay [20] and 61.1 µM (active) in assay [18]. The Potency entry in assay [4], in [5], in assay [9], in [11], in assay [12] and in [15] was “inactive” throughout. The Potency entry in assay [16] and in [17] was “inactive” throughout.

Regarding `CCCCCCCC/C=C/CCCCCCCC1=NCCN1CCO`, the Potency in assay [1] is 21.9 µM (active); in assay [2], 43.6 µM (active); in [3], 19.5 µM (active); in [4], 24.5 µM (active); in assay [5], 21.9 µM (active); in [6] it was 15.5 µM (active). Further, the Potency in assay [7] was 13.8 µM (active); in assay [8], 12.3 µM (active); in [10], 24.5 µM (active); in assay [19], 13.8 µM (active); in [12] it was 49 µM (active); in assay [13], 24.5 µM (active). In addition, the values for the Potency in [14], in [15] and in assay [17] were 19.5 µM (active), 34.7 µM (active) and 49 µM (active), respectively. Also, the Potency entry in assay [11] and in [18] was “inactive” in each case.

Take `CCC(N)(CO)CO`: the Potency entry in assay [1], in assay [2], in assay [4], in assay [5], in [6] and in [7] was “inactive” throughout. Further, the Potency result in [8], in assay [9], in assay [11], in assay [19], in assay [12] and in [13] was “inactive” in each case. The Potency entry in assay [14], in assay [20], in assay [15], in assay [16], in assay [17] and in assay [18] was “inactive” throughout. Besides, the max response in assay [3] is 11.9%.

As for `CCc1cc(Cc2cc(CC)c(N)c(CC)c2)cc(CC)c1N`, the Potency in assay [1] was 24.5 µM (active); in [3], 27.5 µM (active); in assay [14], 27.5 µM (active); in [20], 27.5 µM (active). In addition, the Potency entry in assay [2], in [4], in assay [5], in assay [6], in assay [7] and in assay [10] was “inactive” throughout. Besides, the Potency result in assay [11], in [13], in assay [15], in [16], in [17] and in [18] was “inactive” throughout.

As to `O=[N+]([O-])c1ccccc1Nc1ccccc1`, the Potency result in assay [1], in [2], in [4], in assay [5], in assay [6] and in assay [7] was “inactive” throughout. Moreover, the Potency result in assay [8], in assay [9], in assay [11], in assay [12], in assay [13] and in assay [14] was “inactive” each time. Also, the Potency entry in assay [20], in [15], in assay [17] and in assay [18] was “inactive” throughout. In [3], the max response is 0.685%.

As for `N#CSc1ccc(N)c([N+](=O)[O-])c1`, the values for the Potency in assay [1], in assay [3] and in assay [14] were 43.9 µM (active), 49.3 µM (active) and 49.3 µM (active), respectively. The Potency result in [2], in assay [4], in assay [5], in assay [6], in assay [7] and in assay [9] was “inactive” throughout. The Potency entry in assay [10], in assay [11], in assay [12], in assay [13], in [15] and in assay [16] was “inactive” in each case. In addition, the Potency entry in assay [17] is “inactive”.
